Active and inactive are the calls of the source. Unless noted, the rule behind the calls is not given here.

Results on 4 molecules are retold here after PubChem BioAssay.

Experiment [1] concerns Wnt5a (protein binding on small-molecule microarray). Nature of the experiment: small molecules binding Wnt5a protein – biophysical, small-molecule microarray, 635/667 nm fluorescence, primary screen (AID 1142).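 Note: fluorescence read at 667 nm with signal to noise per printed feature.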 The settings on record: 635 nm fluorescence, higher = more signal.
A short description of experiment [2]: ATP-based viability of Huh7 replicon cells – cell-based, CellTiter-Glo luminescence, basal, 48 h, cytotoxicity control for HCV replication inhibitor project, primary screen (AID 1143).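 Note: Huh7 hepatoma cells carrying a hepatitis C replication reporter with no stimulus; test concentration not given here.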 The following applies: higher = more signal, called active from +8 up or from −8 down.
Experiment [3] can be described thus: Pseudomonas biofilm growth suppression – PAO1 strain, BacTiter-Glo luminescence, LB-PBS, primary screen (AID 1144). The settings on record: P. aeruginosa PAO1 biofilm, 12 h, higher = more signal.
A short description of experiment [4]: basal CRE-LacZ reporter activity in PC12 – cell-based, unstimulated, primary screen (AID 1145). The following applies: no forskolin, luminescence, 4.5 h, higher = more signal, called active from +8 up or from −8 down.
Experiment [5] in a line: forskolin-driven CRE-LacZ activity in PC12 – cell-based, CRE-LacZ reporter, forskolin-stimulated, primary screen (AID 1146).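 Note: PC12 cells with 6xCRE LacZ reporter stimulated by forskolin 10 µM; beta-galactosidase reporter signal reflecting CREB driven transcription.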 The settings on record: luminescence, 4.5 h, higher = more signal, called active from +8 up or from −8 down.
The target in experiment [6] is Streptavidin (Streptomyces avidinii) (UniProt P22629). Nature of the experiment: compounds binding control protein streptavidin – biophysical, small-molecule microarray, 635/667 nm fluorescence, artefact control for SMM compound annotation, primary screen (AID 1147).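 Note: signal reflects streptavidin binding to arrayed compounds as a control protein.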 The settings on record: higher = more signal.
Experiment [7] is described as follows: probe aInhba binding on compound microarray – biochemical, small-molecule microarray, 635/667 nm fluorescence, primary screen (AID 1148).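 Note: score merges 667nm spot fluorescence with signal-to-noise for antibody binding to printed compounds.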 The settings on record: higher = more signal.
For experiment [8], the target named is Torsin-1A (Homo sapiens) (UniProt O14656). Nature of the experiment: TOR1A wild-type binding on microarray – cell lysate, small-molecule microarray, lysate, 635/667 nm, primary screen (AID 1149). The settings on record: COS7 hTOR1A-WT lysate, 635 nm fluorescence, higher = more signal.
Experiment [9] shares this target. Nature of the experiment: torsin A mutant lysate binding on microarrays – cell lysate, small-molecule microarray, COS7 lysate, 635/667 nm fluorescence, primary screen (AID 1150).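 Note: score pools 667 nm emission and signal to noise measuring lysate protein binding.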 The following applies: COS7 hTOR1A mutant lysate, 635 nm fluorescence, higher = more signal.
Experiment [10] concerns Sonic hedgehog protein (Shh). Nature of the experiment: Sonic hedgehog microarray binding compounds – biochemical, small-molecule microarray, 635/667 nm fluorescence, primary screen (AID 1151).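 Note: Shh protein binding to compounds spotted on small-molecule microarray slides; score combines spot fluorescence intensity with signal-to-noise across triplicate slides.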 The following applies: 635 nm fluorescence, higher = more signal.
Experiment [11] in a line: optical density shifts of acrAB sulA E. coli – strain DRC41, OD650, 48 h, E. coli filamentation inducer project, primary screen (AID 1152).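 Note: E. coli MC1000 strain DRC41 lacking acrAB efflux pump and sulA.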 The following applies: higher = more signal, called active from +8 up or from −8 down.
Experiment [12] is described as follows: probe aLefty1 binding on compound microarray – biochemical, small-molecule microarray, 635/667 nm fluorescence, primary screen (AID 1153).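 Note: score merges spot fluorescence with signal-to-noise ratio from the scanned slide images.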 The following applies: higher = more signal.
Experiment [13] in a line: plasmodial surface anion channel blockers, osmotic lysis – cell-based, P. falciparum Indochina, OD700, 1 h, primary screen (AID 1154). The settings on record: P. falciparum Indochina infected RBC osmotic lysis, higher = more signal, called active from +8 up or from −8 down.
Experiment [14] is described as follows: plasmodial surface anion channel blockers, osmotic lysis – cell-based, P. falciparum Indochina, OD700, 2 h, primary screen (AID 1155).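 Note: lysis reports solute entry through the parasite surface anion channel PSAC.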 The settings on record: P. falciparum Indochina infected erythrocytes, higher = more signal, called active from +8 up or from −8 down.
Experiment [15] in a line: changes in parasitized red cell lysis, either direction – P. falciparum Indochina, OD700, 3 h, PSAC antagonist project, primary screen (AID 1156). The following applies: P. falciparum-infected erythrocytes, osmotic lysis, higher = more signal, called active from +8 up or from −8 down.
Experiment [16] is described as follows: plasmodial surface anion channel blockers, osmotic lysis – cell-based, P. falciparum Indochina, OD700, 18 h, primary screen (AID 1157). The following applies: P. falciparum Indochina infected erythrocytes, osmotic lysis OD700, 18 h; higher = more signal, called active from +8 up or from −8 down.
Experiment [17] is described as follows: S6 kinase pathway phospho-S6 level changes – cell-based, A549, cytoblot, luminescence, serum-stimulated, primary screen (AID 1158).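 Note: serum-stimulated A549 lung adenocarcinoma cells; signal is phosphorylated S6 detected by cytoblot immunostaining with HRP secondary.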 The settings on record: 5 h, higher = more signal.
In experiment [18] the target is NADPH oxidase 2 (Homo sapiens) (UniProt P04839). Nature of the experiment: compounds shifting NOX2 Amplex Red fluorescence – cell-based, HEK293-NOX2, PMA-stimulated, NOX inhibitor project, primary screen (AID 1159). Note: test concentration not given here. The settings on record: 45 min, higher = more signal, called active from +8 up or from −8 down.
In experiment [19] the target is NADPH oxidase 4 (Homo sapiens) (UniProt Q9NPH5). Nature of the experiment: compounds shifting NOX4 Amplex Red fluorescence – cell-based, HEK293-NOX4, tetracycline-induced, NOX inhibitor project, primary screen (AID 1160). The settings on record: HEK293-NOX4, Amplex Red H2O2 fluorescence, 45 min; higher = more signal, called active from +8 up or from −8 down.
Experiment [20] has as its target NADPH oxidase 5 (Homo sapiens) (UniProt Q96PH1). Nature of the experiment: compounds shifting NOX5 Amplex Red fluorescence – cell-based, HEK293-NOX5, NOX inhibitor project, primary screen (AID 1161). The settings on record: HEK293-NOX5, ionomycin, 45 min, higher = more signal.

Chain of NADPH oxidase 5 (Homo sapiens) (Q96PH1 whole entry, looked up): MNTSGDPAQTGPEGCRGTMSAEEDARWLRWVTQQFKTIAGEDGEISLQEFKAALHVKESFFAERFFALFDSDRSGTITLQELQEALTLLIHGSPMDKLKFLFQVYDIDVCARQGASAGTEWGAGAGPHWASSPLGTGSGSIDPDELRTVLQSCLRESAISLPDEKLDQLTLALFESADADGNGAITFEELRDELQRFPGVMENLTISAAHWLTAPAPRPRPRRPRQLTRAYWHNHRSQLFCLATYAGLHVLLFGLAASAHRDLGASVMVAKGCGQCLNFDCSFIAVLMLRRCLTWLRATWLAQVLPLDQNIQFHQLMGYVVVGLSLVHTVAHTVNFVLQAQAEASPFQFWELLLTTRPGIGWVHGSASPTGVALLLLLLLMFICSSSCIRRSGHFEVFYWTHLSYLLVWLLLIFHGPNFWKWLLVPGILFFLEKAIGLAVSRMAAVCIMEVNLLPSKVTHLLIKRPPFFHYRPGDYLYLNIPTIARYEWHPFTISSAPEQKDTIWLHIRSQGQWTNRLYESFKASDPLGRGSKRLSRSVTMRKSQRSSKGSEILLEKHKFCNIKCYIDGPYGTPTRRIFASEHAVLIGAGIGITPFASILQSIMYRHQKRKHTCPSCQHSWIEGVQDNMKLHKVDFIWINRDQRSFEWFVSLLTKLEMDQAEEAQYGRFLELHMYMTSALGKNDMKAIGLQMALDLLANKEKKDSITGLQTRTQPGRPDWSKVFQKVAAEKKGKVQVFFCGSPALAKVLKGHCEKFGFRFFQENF
Chain of Torsin-1A (Homo sapiens) (O14656 whole entry, looked up): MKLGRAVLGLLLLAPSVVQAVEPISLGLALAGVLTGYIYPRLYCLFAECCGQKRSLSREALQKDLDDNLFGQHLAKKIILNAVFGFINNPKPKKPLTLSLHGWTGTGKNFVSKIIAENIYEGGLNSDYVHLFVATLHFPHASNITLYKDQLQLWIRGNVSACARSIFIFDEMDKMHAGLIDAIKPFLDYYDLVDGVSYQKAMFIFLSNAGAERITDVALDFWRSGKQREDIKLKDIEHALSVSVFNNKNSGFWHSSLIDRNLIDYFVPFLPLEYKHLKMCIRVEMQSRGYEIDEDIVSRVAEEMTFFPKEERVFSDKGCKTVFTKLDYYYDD
Chain of NADPH oxidase 2 (Homo sapiens) (P04839 whole entry, looked up): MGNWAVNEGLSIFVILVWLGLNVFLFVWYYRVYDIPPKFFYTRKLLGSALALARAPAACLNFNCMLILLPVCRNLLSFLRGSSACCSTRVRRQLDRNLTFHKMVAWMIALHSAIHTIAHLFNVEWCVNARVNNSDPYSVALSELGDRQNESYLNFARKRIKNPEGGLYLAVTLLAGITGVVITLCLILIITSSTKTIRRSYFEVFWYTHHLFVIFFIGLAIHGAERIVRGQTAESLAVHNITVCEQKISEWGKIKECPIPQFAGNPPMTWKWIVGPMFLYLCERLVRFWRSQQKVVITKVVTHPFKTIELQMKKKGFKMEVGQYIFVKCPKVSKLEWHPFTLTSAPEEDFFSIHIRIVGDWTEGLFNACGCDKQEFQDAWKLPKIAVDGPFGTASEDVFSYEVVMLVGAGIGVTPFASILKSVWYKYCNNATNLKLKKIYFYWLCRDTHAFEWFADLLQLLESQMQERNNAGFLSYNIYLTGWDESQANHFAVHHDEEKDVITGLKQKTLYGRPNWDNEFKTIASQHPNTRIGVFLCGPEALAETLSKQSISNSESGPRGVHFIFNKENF
Chain of NADPH oxidase 4 (Homo sapiens) (Q9NPH5 whole entry, looked up): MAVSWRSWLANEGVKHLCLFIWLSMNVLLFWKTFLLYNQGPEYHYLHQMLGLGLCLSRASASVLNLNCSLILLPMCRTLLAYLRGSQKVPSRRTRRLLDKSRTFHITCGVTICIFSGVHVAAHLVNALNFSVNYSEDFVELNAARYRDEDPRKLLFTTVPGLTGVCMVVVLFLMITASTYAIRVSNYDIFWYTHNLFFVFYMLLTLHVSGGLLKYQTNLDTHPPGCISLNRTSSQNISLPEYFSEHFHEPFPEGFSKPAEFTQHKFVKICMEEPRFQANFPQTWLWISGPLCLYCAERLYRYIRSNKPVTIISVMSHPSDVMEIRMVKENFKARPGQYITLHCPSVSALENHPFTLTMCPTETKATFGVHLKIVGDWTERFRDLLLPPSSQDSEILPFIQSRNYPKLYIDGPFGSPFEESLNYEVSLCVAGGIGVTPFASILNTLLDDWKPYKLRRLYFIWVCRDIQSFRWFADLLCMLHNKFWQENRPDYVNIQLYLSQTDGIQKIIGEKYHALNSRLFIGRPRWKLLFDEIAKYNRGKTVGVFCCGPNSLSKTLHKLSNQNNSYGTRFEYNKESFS
Chain of Streptavidin (Streptomyces avidinii) (P22629 whole entry, looked up): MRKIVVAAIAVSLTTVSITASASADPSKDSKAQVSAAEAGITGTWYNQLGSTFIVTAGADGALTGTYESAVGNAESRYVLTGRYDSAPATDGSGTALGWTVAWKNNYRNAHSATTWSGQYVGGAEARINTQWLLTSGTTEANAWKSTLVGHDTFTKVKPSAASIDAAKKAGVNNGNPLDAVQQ

For the molecule `CCc1cc2c(nc1CC)CCN(CCC(C)=NO[C@@H](C)c1cc(-c3c(C)cc(C)cc3C)no1)C2`, the composite z-score in experiment [1] was -0.0627; in experiment [6], 1.67; in [7] it was -0.0762; with Torsin-1A (Homo sapiens) [8], -0.233; in the experiment with Torsin-1A (Homo sapiens) [9], 0.0048; in [10], 0.134. In [12], the composite z-score is -0.192. For the same molecule, the z-score is -2.21 (inactive) in [2]; -0.626 (inactive) in experiment [3]; 0.429 (inactive) in [4]; 0.446 (inactive) in [5]; 0.187 (inactive) in experiment [11]; 4.75 (inactive) in [13]. The z-score in [14] is 0.445 (inactive); in experiment [15], 1.41 (inactive); in experiment [16] it was 0.514 (inactive); in [17], 0.549; in [18], -2.21 (inactive); in experiment [19], -0.321 (inactive). Further, the z-score in experiment [20] was -2.75.
As to `CCOC(=O)NN=C1C[C@@H](O)[C@@H](O)[C@@H]2[C@@H]3C(=O)N(C[C@@H]4CCCO4)C(=O)[C@@H]3CC[C@@H]12`, the composite z-score was -0.0127 in experiment [1]; 0.293 in experiment [6]; -0.0933 in experiment [7]; 0.298 with Torsin-1A (Homo sapiens) [8]; 0.76 with Torsin-1A (Homo sapiens) [9]; 0.111 in experiment [10]. The molecule further returned a composite z-score in experiment [12] of -0.245. For the same molecule, the z-score in [2] is 0.0688 (inactive); in experiment [3], 0.139 (inactive); in [4], -0.658 (inactive); in [5] it was 0.75 (inactive); in experiment [11], 1.2 (inactive); in experiment [13], 0.564 (inactive). For the same molecule, the z-score is -0.243 (inactive) in [14]; 0.406 (inactive) in experiment [15]; -0.0631 (inactive) in experiment [16]; -0.0861 in experiment [17]; -0.543 (inactive) in experiment [18]; 0.111 (inactive) in experiment [19]. Moreover, in experiment [20], the z-score came out at 0.354.
For `CC(=O)OC[C@H]1O[C@@H](ON=C[C@@H](C)[C@H](OCc2ccccc2)C(C)C)[C@H](OC(C)=O)[C@@H](OC(C)=O)[C@@H]1OC(C)=O`, the composite z-score in [1] was 0.235; in experiment [6], -0.173; in experiment [7], 0.157; in the experiment with Torsin-1A (Homo sapiens) [8], 1.68; with Torsin-1A (Homo sapiens) [9], 0.958; in [10], -0.925. Moreover, in experiment [12], the composite z-score is 0.113. In addition, the z-score in [2] is 0.558 (inactive); in [3], -0.379 (inactive); in experiment [4], 2.19 (inactive); in experiment [5] it was 0.1 (inactive); in experiment [11], 0.319 (inactive); in experiment [13] it was 0.857 (inactive). The z-score was 0.536 (inactive) in experiment [14]; 1.04 (inactive) in [15]; 0.22 (inactive) in [16]; 0.761 in experiment [17]; -0.72 (inactive) in experiment [18]; 0.404 (inactive) in experiment [19]. Further, the z-score in experiment [20] is -0.856.
On to `COC(=O)CC1OC1[C@H](C)[C@@H](OC)C(C)C` (stereo not given in full), for which the composite z-score in [1] is -0.0087; in experiment [6] it was -0.329; in [7] it was -0.0963; in the experiment with Torsin-1A (Homo sapiens) [8], 0.436; with Torsin-1A (Homo sapiens) [9] it was 0.0299; in experiment [10] it was 0.813. In addition, the composite z-score in experiment [12] was -0.0186. For the same molecule, the z-score in experiment [2] is -0.229 (inactive); in [3], -0.183 (inactive); in experiment [4], 1.47 (inactive); in [5], -0.213 (inactive); in experiment [11], 0.547 (inactive); in experiment [13], 2.66 (inactive). Also, the z-score was -0.0353 (inactive) in experiment [14]; -0.324 (inactive) in experiment [15]; -0.146 (inactive) in [16]; 0.0023 in experiment [17]; -1.33 (inactive) in [18]; -1.67 (inactive) in [19]. Further, in experiment [20], the z-score was -1.45.
